Experimental data: PubChem BioAssay AID463173 (ICCB-Longwood Screening Facility, Harvard Medical School, 2010)
The whole screen tested about 52,000 compounds, of which about 4,300 (8.3%) were called active. The list comes from a sample in which actives are over-represented; it also holds similar structures and randomly drawn compounds. Unmarked numbers belong to inactive results. No stated cut-off is given here; in the data, active means survival mostly below about 52% (no sharp cut-off); inactive means mostly above about 56%.

These compounds were tested on DeltatarO mutant (assay: S. aureus survival, RN4220 and DeltatarO strains – OD600, teichoic acid synthesis inhibitors, primary screen (AID 463173)). Conditions: S. aureus RN4220 wild type/DeltatarO growth, OD600, 18 h, stronger effect = lower value, screened at 18.75 µg/mL (by protocol).

SMILES	survival
COCCNC(=O)c1cc2n(n1)CCCN(Cc1ccc(C)cc1)C2=O	78%
O=C(Cn1c(=O)n(Cc2ccc3c(c2)OCO3)c(=O)c2ccc(C(=O)NC3CCCCC3)cc21)Nc1ccccc1F	76%
O=C(NCCCN1CCCCC1)c1sc2ncccc2c1-n1cccc1	92%
Cc1ccc2onc(CC(=O)N3CCN(c4ccc(F)cc4)CC3)c2c1	41% (active)
CC1CCCCN1CCCNC(=O)c1cc(Sc2cccc(Cl)c2)nc2ccccc12 (centres undefined)	68%
Fc1ccccc1Nc1ncnc2c1nc1n2CCCCC1	68%
Cc1ccc(CN2C(=O)C(O)(CC(=O)c3ccc(C)cc3)c3ccccc32)cc1 (centres undefined)	65%
COC(=O)c1ccc(NC(=O)CCS(=O)(=O)c2ccc(Br)cc2)cc1	77%
CCCCOc1ccc(C(=O)NCCc2csc(-c3cccc(F)c3)n2)cc1	96%
COc1ccc2c(c1)-c1nc(NC(=O)c3cc(Cl)ccc3OC)sc1CC2	69%
COc1ccc2nc(N(Cc3cccnc3)C(=O)c3ccc4c(c3)OCCO4)sc2c1	65%
COc1ccccc1NC(=O)Cn1c(=O)n(-c2ccccc2Cl)c(=O)c2sc3ccccc3c21	77%
Cc1cccc(C2NC(=O)c3c(sc4c3CCN(C)C4)N2)c1O (centres undefined)	125%
COc1ccc(-c2nc(C)c(CCNC(=O)c3ccc(C(F)(F)F)cc3)s2)cc1OC	-2% (active)
Cc1ccc(S(=O)(=O)CC(=O)Nc2sc3c(c2C#N)CCCCC3)cc1	72%
CCOc1ccc(CNC(=O)Cc2ccc(NC(=O)N3CCCCc4ccccc43)cc2)cc1OC	85%
Cc1ccc(-c2noc(CNS(=O)(=O)c3ccc(F)cc3)n2)cc1	81%
CCCCC(=O)N1CCc2cc(OC)c(OC)cc2C1COc1ccc(C(=O)OCC)cc1 (centres undefined)	70%
Cc1ccccc1C(=O)OCc1cc(=O)n2c(C)csc2n1	109%
Cc1ccc(-n2ncc(C(=O)NCCN3CCOCC3)c2C2CCN(C(=O)OC(C)(C)C)CC2)c(C)c1	37% (active)
COCc1cc(C)nc2sc3c(=O)n(-c4cc(C)ccc4C)nnc3c12	87%
O=C(CSC1=Nc2ccccc2C2=NC(Cc3ccccc3)C(=O)N12)Nc1ccccc1 (centres undefined)	74%
Cc1ccc(NS(=O)(=O)c2cn(C)c(C)n2)c(Br)c1	69%
Cc1c(NC(=O)c2cccc3c(Cl)cccc23)cccc1-c1nc2ccccc2o1	63%

SMILES	survival
COc1ccc(Br)cc1CNC(=O)c1cnc2sc(N3CCC(C)CC3)nn2c1=O	78%
COc1ccc(C)cc1Nc1c2c(nc3ccccc13)CCC2	85%
O=C(Nc1ccc(F)cc1F)N1CCc2c(sc3c2CCCC3)C1c1ccc(F)cc1 (centres undefined)	93%
COC(=O)c1ccccc1NC(=O)Nc1cccc(OCc2cc(=O)n3cccc(C)c3n2)c1	134%
Cc1cccc(NC(=O)Cn2nc(C)c3nn(-c4ccc(Cl)cc4)c(C)c3c2=O)c1C	94%
COc1ccc(OC)c(CCNC(=O)C2=C(C)C(=O)OC23CCC(C)CC3)c1 (centres undefined)	86%
Cc1ccc(S(=O)(=O)N(C#N)c2nc(C)cc(C)n2)cc1	71%
Cc1ccc(CCNC(=O)CSCc2nc(-c3ccc(C)cc3)oc2C)cc1	26% (active)
COC(=O)CSc1ccc2nnc(CCNS(=O)(=O)c3ccccc3)n2n1	118%
CN1CCC(OC(=O)c2ccc(Cl)cc2Cl)CC1	101%
O=C(O)c1cccc(N2C(=O)c3cccnc3C2=O)c1	83%
Cc1ccc(OCCn2c(C3CC(=O)N(Cc4ccc(F)cc4)C3)nc3ccccc32)c(C)c1 (centres undefined)	3% (active)
N#Cc1nc(-c2ccc(COc3ccc(Cl)cc3)o2)oc1N1CCN(c2ccccc2)CC1	64%
COc1ccc(-c2cc(C(=O)NCc3ccccc3)c3c(-c4ccccc4)[nH]nc3n2)cc1	93%
Cc1cccc(NC(=O)c2oc3ccccc3c2NC(=O)c2cc(=O)c3cc(Cl)ccc3o2)c1	43% (active)
Cc1ccccc1CN1CCc2nc(N3CCN(c4ccccn4)CC3)ncc2C1	94%
CCN1CCN(c2nc3c(S(=O)(=O)c4ccc(C)cc4)nnn3c3ccsc23)CC1	65%
COc1ccc(C)cc1NC(=O)C1CCN(S(=O)(=O)c2ccc3[nH]c4c(c3c2)CCCCC4)CC1	94%
CCc1ccccc1NC(=O)CSc1nnc(-c2nonc2NC(C)=O)n1C	52%
COc1cc(OC)c(NC(=O)CN2C(=O)CCn3nc(-c4cccn4C)cc32)cc1Cl	90%
Cc1cccc(-c2nnn3c2nc(NCc2ccccc2)c2ccccc23)c1	97%
Cc1ccc(CCNC(=O)NCc2noc3ccccc23)cc1	102%
O=C(NCc1ccccc1Cl)C1CCCN(S(=O)(=O)c2cccc3nsnc23)C1 (centres undefined)	91%
CC1CCc2c(nc3ncnn3c2NCCN(C)C)C1 (centres undefined)	88%

SMILES	survival
CCN(C(=O)C1CCN(S(=O)(=O)c2ccc3c(c2)CCCN3C(C)=O)CC1)c1cccc(C)c1	88%
Cc1cc(C)cc(-n2cnc3cc(C(=O)NCCc4ccccc4)ccc32)c1	78%
CCc1ccc(-c2nc3ccc(Br)cc3c(C(=O)O)c2C)s1	39% (active)
COc1ccc(CNCc2c(C(=O)O)c(C)n(Cc3ccccc3C)c2C)cc1OC	91%
COc1ccc(S(=O)(=O)NCCc2csc3nc(-c4ccccc4)nn23)cc1OC	72%
CCC(C)(C)NC(=O)C1CCN(S(=O)(=O)c2c(C)noc2/C=C/c2ccc(C)cc2)CC1	52% (active)
CC(=O)c1cc2c(cc1N/C(=N/S(=O)(=O)c1ccc(C)cc1)c1ccccc1)OCO2	74%
O=C(CCCCn1c(=O)c2ccccc2n(Cc2ccc(F)cc2Cl)c1=O)NCCc1ccc(Cl)cc1	72%
Cc1cc(C)nc(Sc2ccccc2)n1	76%
Cc1noc(/C=C/c2ccco2)c1S(=O)(=O)N1CCC(C(=O)Nc2ccc(F)c(Cl)c2)CC1	100%
Cc1ccc(C)c(N2CCN(C(=O)C3CCCN(S(=O)(=O)c4cccc5nonc45)C3)CC2)c1 (centres undefined)	76%
COc1ccccc1-c1noc(-c2ccc(NCc3ccccc3)c([N+](=O)[O-])c2)n1	35% (active)
Cc1ccc(CSc2ncc(Cl)c(C(=O)Nc3nc4ccc(C)cc4s3)n2)cc1	53%
CCOC(=O)c1ccc(N2C(=O)c3n[nH]c(C)c3C2c2ccc(OCC)cc2)cc1 (centres undefined)	52%
O=C(Cn1nc(C(F)(F)F)c2c1CCCC2)Nc1ccc(F)c(Cl)c1	62%
CCOC(=O)c1c(C)oc2nc(C)nc(Nc3cc(C)cc(C)c3)c12	89%
CCS(=O)(=O)N1CCc2cc(C(=O)Nc3cc(C(F)(F)F)ccc3Cl)ccc21	48%
Cc1ccc(C)c(S(=O)(=O)c2cn(C)c3cc(N4CCCCC4C)c(F)cc3c2=O)c1 (centres undefined)	86%
COc1cccc(NC(=O)CSc2nc3ccc(NC(=O)c4ccco4)cc3s2)c1	77%
COc1cc2nc(NCCc3ccc(Cl)cc3)n3nc(-c4ccccc4)nc3c2cc1OC	51%
O=S(=O)(c1ccc(Br)cc1)c1nnn2c1nc(NC1CCCCCC1)c1sccc12	63%
CC(C)(C)NSc1nc2ccccc2s1	58% (active)
COc1cc(C(=O)n2nc(C)c(Sc3ccc(Cl)cc3)c2C)cc(OC)c1OC	57%
C=CCN=C1SCC(=O)N1S(=O)(=O)c1ccc(C)cc1	60% (active)

SMILES	survival
COc1cc(Cl)c(C)cc1NC(=O)c1cnc(N2CCOCC2)c2ccccc12	71%
CCOC(=O)c1cnc2c(Cl)cc(Cl)cc2c1Nc1ccccc1OC	57%
Cc1c(CCC(=O)NCCc2ccccc2F)c(=O)oc2cc(O)ccc12	61%
Cc1c(C(=O)N2CCCC2)oc2c1-c1nn(CC(=O)NC(C)c3ccccc3)cc1CC2 (centres undefined)	72%
COC(=O)c1ccc(C2Nc3c(C)cccc3-c3cc(C)nn32)cc1 (centres undefined)	74%
COc1ccccc1OCCn1c(-c2ccc(Cl)cc2)nc2ccccc2c1=O	77%
CCCOc1ccc(CN(C(=O)c2cc(=O)c3ccc(C)cc3o2)C2CCS(=O)(=O)C2)cc1 (centres undefined)	36% (active)
Cc1ccc(NC(=O)Nc2nnc(SCC(=O)Nc3ccc(F)cc3F)s2)cc1	102%
COc1ccccc1/C=C/c1nc(C#N)c(NCC(C)C)o1	47% (active)
O=C(O)CCn1nnc(-c2cccs2)n1	103%
CCSc1ncc(Cl)c(C(=O)N2CCN(c3ccc(OC)cc3)CC2)n1	83%
CCOC(=O)Cc1nnc2c(Nc3cc(C)ccc3C)nc3nonc3n12	101%
CN1c2ccc(Cl)cc2-c2nc(SCC(=O)NCc3ccc(F)cc3)ncc2S1(=O)=O	117%
CCCN1C(C(=O)c2ccccc2)=C(OC(=O)c2ccc(C)cc2)c2ccccc2S1(=O)=O	52%
O=C(CSc1nc2c(c(=O)[nH]1)CCC2)Nc1ccccc1C(F)(F)F	72%
CC(=O)Nc1nonc1-c1nnc(SCC(=O)Nc2ccc(F)cc2F)n1-c1ccccc1	13% (active)
Cc1ccc(Cn2c(CN3CCC(C(=O)NCC(C)c4ccccc4)CC3)cc3ccccc32)cc1 (centres undefined)	113%
CC1CCCCN1CCCNC(=O)Cn1ncc2c([nH]c3ccccc32)c1=O (centres undefined)	124%
CC(C)NC(=O)CCn1c(SCc2c(F)cccc2Cl)nc2c(sc3ccccc32)c1=O	67%
O=C(NCc1ccccc1)C(=O)NCC(c1cccs1)S(=O)(=O)c1cccs1 (centres undefined)	91%
Cc1cc(C)c(NC(=O)c2cc(C)nc3c2c(C)nn3-c2cccc(F)c2)c(C)c1	94%
O=C(/C=C\c1ccco1)Oc1cccc2cccnc12	2% (active)
